Shown are actives, neighbours in structure and some others; about 3.5% of the full set was active somewhere.
FBW7 activator: FBW7 E3 ligase activators, primary screen, biochemical, AlphaScreen, human; normalized activity (activation), % at 26.1 µM; AlphaScreen FBW7–phospho-cyclin E peptide binding, activator screen; actives 0.13% (n = 650,000); AID 1259310, 2017; in the data active = normalized activity above about 1.9%;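 also: purified mutant Fbw7 with reduced substrate affinity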
TEAD-YAP block: TEAD-YAP interaction inhibition, primary screen, TEAD-YAP interaction inhibitor project, luminescence, HEK-TIYL cells; AID 1259422, 2018; actives 1.4% (n = 640,000); inhibition, % at 9.12 µM; TEAD-Gal4/YAP UAS-luciferase luminescence; in the data active = inhibition above about 32%;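 also: 0% = median of test compound wells and 100% = reference inhibitor wells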
MITF primary: MITF inhibitors, primary screen, biochemical, AlphaScreen, human. inhibition, % at 2.6 µM. AlphaScreen MITF homodimerization, bead proximity signal. Microphthalmia-associated transcription factor (Homo sapiens), O75030. AID 1259374, 2018. actives 0.91% (n = 650,000); in the data active = inhibition above about 50%;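 also: 0% = vehicle wells with protein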
GPR151 activ: activators of human GPR151, primary screen, cell-based, PathHunter beta-arrestin, luminescence | G-protein coupled receptor 151 (Homo sapiens), Q8TDV0 | PathHunter beta-arrestin GPR151 cells | activation, % at 11.2 µM | actives 1% (n = 650,000) | AID 1508602, 2020; in the data active = activation above about 4.9%;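 also: 0% = median of compound wells and 100% = cells with positive control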
GPR151 confirm: GPR151 activators, triplicate retest, confirmation, cell-based, PathHunter beta-arrestin, luminescence; GPR151 PathHunter beta-arrestin cells, 90 min; % of EA-reagent control over plate median; activation, % at 11.2 µM; 6,700 tested, under 10 active; shares compounds with GPR151 activ;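 active = mean percent activation across replicates above the confirmation screen cutoff of 4.91%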
GPR119 counter: GPR119 activators in beta-arrestin cells, counter-screen for GPR151 activator project, cell-based, PathHunter beta-arrestin, luminescence, triplicate; shares compounds with GPR151 activ; 90 min; 0 = compound-well median, 100 = enzyme-acceptor control; activation, % at 11.2 µM; actives 0.3% (n = 6,700); AID 1508611, 2020;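 active = mean percent activation in the counterscreen above 29.09%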;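 also: counterscreen on off-target GPR119 to flag nonselective hits from the GPR151 activator screen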
Target sequence (Q8TDV5 whole entry, looked up): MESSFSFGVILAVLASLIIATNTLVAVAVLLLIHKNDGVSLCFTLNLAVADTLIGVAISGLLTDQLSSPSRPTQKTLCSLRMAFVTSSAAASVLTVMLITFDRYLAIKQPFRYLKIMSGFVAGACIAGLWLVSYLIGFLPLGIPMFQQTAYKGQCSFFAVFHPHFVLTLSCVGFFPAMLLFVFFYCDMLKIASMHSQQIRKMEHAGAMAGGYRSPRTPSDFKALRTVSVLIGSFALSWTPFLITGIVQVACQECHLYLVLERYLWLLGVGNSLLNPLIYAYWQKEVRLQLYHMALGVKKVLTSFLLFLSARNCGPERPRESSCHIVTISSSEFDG
* hit, by the source's call.

What do the screens show for `O=C(CCN1C(=O)c2ccccc2S1(=O)=O)Nc1ccc(C(=O)O)cc1`?
FBW7 activator: 0.1; TEAD-YAP block: -4.3; MITF primary: -17.5; GPR151 activ: 7.6*; GPR151 confirm: 0.9; GPR119 counter: 5.7

Results for N#Cc1ccccc1NC(=O)COC(=O)C1CCCCC1 ?
FBW7 activator: 0.4; TEAD-YAP block: -3.7; MITF primary: -0.8; GPR151 activ: 0.0

What do the screens show for `O=C(NCCO)C1CCCN(c2cccc3c2C(=O)N(C2CCCCCCC2)C3=O)C1` (configuration not stated)?
FBW7 activator: 0.3; TEAD-YAP block: -0.7; MITF primary: -2.2; GPR151 activ: 5.8*; GPR151 confirm: 0.1; GPR119 counter: 8.0

Results for N#CC1=C(N)Oc2ccc3ccc(O)cc3c2C1c1cccnc1 (configuration not stated) ?
FBW7 activator: -0.1; TEAD-YAP block: 3.9; MITF primary: 1.3; GPR151 activ: -0.4

Results for COc1ccc(-c2csc(NC(=O)c3csc(C)c3)n2)cc1 ?
FBW7 activator: -0.7; TEAD-YAP block: -3.5; MITF primary: -4.5; GPR151 activ: 1.4

Results for COc1ccc(S(=O)(=O)NCC2CCCN(C(=O)C3=C(C)OCCO3)C2)cc1 (configuration not stated) ?
FBW7 activator: 0.2; TEAD-YAP block: 0.1; MITF primary: 12.0; GPR151 activ: -0.4

What do the screens show for `CCOc1c(Cl)cc(C(=O)NC(C)(C)C)cc1Cl`?
FBW7 activator: 0.1; TEAD-YAP block: 4.8; MITF primary: -5.4; GPR151 activ: 1.5

What do the screens show for `c1ccc(C2=NCCCO2)cc1`?
FBW7 activator: 0.0; TEAD-YAP block: 8.7; MITF primary: -21.7; GPR151 activ: 10.4*; GPR151 confirm: 0.6; GPR119 counter: -6.4

Results for CCC[C@@H]1NC(=O)[C@@H]2C[C@H](NCc3cc4ccccc4s3)CN2C1=O ?
FBW7 activator: 0.0; TEAD-YAP block: 0.8; MITF primary: 10.0; GPR151 activ: 5.6*; GPR151 confirm: 0.5; GPR119 counter: 13.4

Results for CC(=O)Nc1nnc(SCC(=O)Nc2cccc(Cl)c2C)s1 ?
FBW7 activator: -0.1; TEAD-YAP block: 8.7; MITF primary: -1.3; GPR151 activ: 8.7*; GPR151 confirm: -0.8; GPR119 counter: -10.1

Results for Cc1cc(=O)n(CC(=O)Nc2ccc3c(c2)OCO3)c(-n2nc(C)cc2C)n1 ?
FBW7 activator: -0.3; TEAD-YAP block: 13.1; MITF primary: 0.5; GPR151 activ: 0.2

What do the screens show for `CC(C)OC(=O)/C(C#N)=C\c1cccs1`?
FBW7 activator: 0.0; TEAD-YAP block: -5.1; MITF primary: -2.3; GPR151 activ: 6.0*; GPR151 confirm: -0.6; GPR119 counter: -8.8

What do the screens show for `O=C1NC(=S)NC(=O)C1=Cc1cccc(OC(=O)c2ccc(Cl)cc2)c1`?
FBW7 activator: 0.4; TEAD-YAP block: -1.2; MITF primary: 11.5; GPR151 activ: 5.9*; GPR151 confirm: 0.5; GPR119 counter: 10.3

What do the screens show for `CNc1cc(-c2cnn(C)c2)nc(Nc2ccc(-n3nc(C)nc3C)cc2)n1`?
FBW7 activator: 0.1; TEAD-YAP block: 18.1; MITF primary: 9.8; GPR151 activ: -1.9

What do the screens show for `Cc1nc2c(C(=O)NCc3ccc(F)cc3)c[nH]n2c(=O)c1Cl`?
FBW7 activator: -0.1; TEAD-YAP block: -2.7; MITF primary: 2.1; GPR151 activ: 9.6*; GPR151 confirm: -0.1; GPR119 counter: 4.6

What do the screens show for `COc1ccc(C(=O)Nc2cc(Cl)ccc2O)cc1Cl`?
FBW7 activator: 0.1; TEAD-YAP block: 3.6; MITF primary: 19.3; GPR151 activ: -0.2

What do the screens show for `CN1C(=O)c2ccc(N=C3NC(=O)CS3)cc2C1=O`?
FBW7 activator: 0.4; TEAD-YAP block: 1.6; MITF primary: 0.1; GPR151 activ: -0.1
